Activity calls are given as the source filed them.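 Rule for the calls: active = primary screen hit whose calcium fluorescence ratio, in both repeats, exceeds the weak agonist control mean by 3 SD; inactive = the rest.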

The assay has as its system TRPC4 beta (transient receptor potential cation channel C4), mouse. The assay is described as follows: potentiation of DAMGO EC20 TRPC4 response – cell-based, Fluo-4, HEK293 TRPC4beta/mu-opioid, confirmation (AID 2555). The following applies: DAMGO EC20, Fluo-4 calcium flux, at 10 µM; active compounds read high. On the technique in general: Calcium assays in cells follow changes in intracellular calcium, usually with a dye or a luminescent sensor.
With `Cc1cc(N2CCCCC2)nc(NCc2ccccc2)n1`, the result was inactive.
Turning to `COCCNC(=O)/C(C#N)=C/c1cc(C(C)C)c(OC)cc1C`, the potentiation is 14% (active).
On the same count and under the same terms, in the case of `CCN1CCN(c2ccc(S(=O)(=O)N3CCCCC3)cc2NC(=O)COc2cc(C)ccc2Cl)CC1` it was 16% (active).
As for `FC(F)(F)COc1nc(N2CCCCC2)nc(N2CCNCC2)n1`, the result was inactive.
Still for that read-out and setting: with `CCSc1nnc([C@H](Cc2c[nH]c3ccccc23)NC(=O)OC(C)(C)C)o1` the entry was “inactive”.
With `COc1ccc(/C=C(\C#N)C(=O)N2CCOCC2)cc1Br`, the potentiation was 17% (active).
Consider `N#Cc1ccc(OCC(O)CN2CCN(c3ncc(C(F)(F)F)cc3Cl)CC2)cc1` (stereo not given), for which the outcome was inactive.
For `CCCC1=C(C(=O)OCC)C(c2cc(Cl)cc(OC)c2OCC(=O)OCC)NC(=O)N1` (stereo not given), the potentiation was 22% (active).
As for `CCCCCc1ccc(OCCCC[n+]2ccccc2)c(CCCCC)c1`, the outcome was inactive.
The same measure, in the same setting: in the case of `CC(C)(C)c1ccccc1OCCCCCn1ccnc1` it was “inactive”.
Consider `CCOC(=O)COc1cc(-n2c(=S)[nH]c3ccccc3c2=O)c(Cl)cc1Cl`, for which the potentiation is 21% (active).
Consider `CCCCc1nc(N2CCOCC2)c(C#N)c2c1CCCC2`, for which the outcome was inactive.
As for `CCN1CCN(c2ccc(NC(=O)CCc3c(C)nc4c(-c5ccc(F)cc5)c(C)nn4c3C)cc2)CC1`, the outcome was inactive.
As to `CCOc1cc(/C=C(\C#N)C(=O)Nc2cccc(C(=O)O)c2)cc(Br)c1OC(=O)c1ccc(OC)cc1`, the potentiation was 28% (active).
Regarding `COc1ccc(Cl)c2sc(N(CCN(C)C)C(=O)c3ccc4c(c3)OCCO4)nc12`, the potentiation was 26% (active).
For the compound `CCCCN1C(=O)C(=O)N(CC(=O)Nc2cc(OCC)c(N3CCOCC3)cc2OCC)C1=O`, the result was inactive.
For the compound `CN(C)CCOc1ccc2ccccc2c1`, the potentiation was 14% (active).
As to `CCCn1c(NCc2cc(OC)ccc2OC)nc2ccccc21`, the outcome was inactive.
Take `COC(=O)c1ccc(NC(=O)CCN2CCN(Cc3ccccc3)CC2)cc1`: the outcome was inactive.
On to `Cn1c(=O)c2c(nc(SCCN3CCCCC3)n2Cc2ccccc2)n(C)c1=O`, for which the potentiation was 36% (active).
For `O=C(NCc1ccccc1Cl)/C(=C\c1cccnc1)NC(=O)c1ccccc1`, the result was inactive.
Take `COC(=O)[C@@]12CCCN1[C@H](c1ccc(-c3ccc(OC)cc3)cc1)[C@@H]1C(=O)N(C)C(=O)[C@@H]12`: the potentiation was 32% (active).
`COc1ccc(-c2cc(C(F)(F)F)nc(N3CCN(C)CC3)n2)cc1`: the outcome was inactive.
Take `CCOc1ccc(NS(=O)(=O)c2ccc(NC(=S)NC(=O)CC(C)C)cc2)cc1`: the potentiation is 15% (active).
Take `CCCN(CCC)CCCNC(=O)c1cc2c(=O)n(C)c3ccccc3c2n1C`: the outcome was inactive.
Same read-out and setting: in the case of `COc1ccc(CNCC(O)(c2ccccc2)c2ccccc2)cc1OC` it was “inactive”; in that of `CCOc1cc2[nH]c(=S)n(C3CC3)c(=O)c2cc1OCC`, “inactive”; in that of `CCOC(=O)c1c(C(F)(F)C(F)(F)C(F)(F)C(F)(F)F)n[nH]c1C`, “inactive”.
With `Cn1c(=O)cc(OCCCC(=O)NCCCN2CCN(Cc3ccccc3)CC2)c2ccccc21`, the potentiation is 19% (active).
Turning to `CC(=O)C1=C(O)C(=O)N(Cc2ccco2)C1c1ccc2c(c1)OCO2` (stereo not given), the result was inactive.
Consider `CCc1cc2c(SCC(=O)N(C)C3CCS(=O)(=O)C3)ncnc2s1` (stereo not given), for which the potentiation is 35% (active).
Regarding `OC(CNCC1CCCO1)Cn1c2ccc(Br)cc2c2cc(Br)ccc21` (stereo not given), the result was inactive.
On the same count and under the same terms, with `CCN1CCN(c2ccc(S(=O)(=O)N3CCCCC3)cc2NC(=O)c2cccc(F)c2)CC1` the entry was “inactive”; with `COC(=O)/C=C1\SC(=NC(=O)c2cccc(Cl)c2)NC1=O`, “inactive”.
As to `CCCc1ccc(OCc2ccc(C(=O)N3CCCC3)o2)cc1`, the potentiation is 23% (active).
As for `Cc1ccc(-c2csc3ncnc(NCCN4CCOCC4)c23)cc1`, the result was inactive.
Same read-out and setting: with `Cn1c(=O)n(CCCO)c(=O)c2c1nc1n2CCCN1Cc1ccccc1` the entry was “inactive”.
As to `O=C(NC1CC1)c1ccc2c(c1)N(Cc1ccc(Cl)cc1)CCS2`, the result was inactive.
On to `O=C(COc1ccccc1-c1ccccc1)NCc1ccco1`, for which the result was inactive.
On the same count and under the same terms, in the case of `CCOc1ccc2nc(NCCNC(=O)C3CC3)c(C)cc2c1` it was “inactive”.
